This passage reports sensor-assay potency score (higher = more potent) results from the OligoGym collection.
Note: reference of the scale not given here.

This test concerns the target ERCC8. Briefly: pooled miR-30 sensor sort-seq; sequence = guide strand. To be noted: shRNA.
TTACTCTACTGTCAGCACTTGC displayed a sensor-assay potency score (higher = more potent) of -0.793.

ATTATCTGTACCAACAGTGAGG returned a sensor-assay potency score (higher = more potent) of -0.965.

TCTGTCTTTATTTAATTCCAGT: the sensor-assay potency score (higher = more potent) was -1.2.

In turn, TTGACTAAATAAACTATACAGA registered a sensor-assay potency score (higher = more potent) of -1.03.

Take TATAGTTCATAAAATCTGCTGA: the sensor-assay potency score (higher = more potent) came to 0.347.

Regarding TTGTAGTCTCATCATCATCAGG, the sensor-assay potency score (higher = more potent) was -1.16.

TTTCTTGTCTGTGACCCTGTAG: the sensor-assay potency score (higher = more potent) was -0.264.

Turning to TTGAAAAAAACACAGTCTCATT, the sensor-assay potency score (higher = more potent) is -1.3.

The sequence TAACTTTCCCATTATGAGCAGT had a sensor-assay potency score (higher = more potent) of -0.724.

TAGCTGTCAGGAATAGACCATA: the sensor-assay potency score (higher = more potent) was -0.945.

Regarding TTGTAATGTATTTGTATCCCAT, the sensor-assay potency score (higher = more potent) was -0.441.

Consider TCTAGTACCAACTGCTACCAAA, for which the sensor-assay potency score (higher = more potent) was -1.28.
